Source: PubChem BioAssay (EPA / NIEHS)
The source made the active and inactive calls. The calls were made as follows: active = hit-call score of the fitted dose curve at least 0.9, where 1 is the maximum; inactive = score below 0.9.

Test: CCTE_Shafer_MEA_acute_per_network_burst_spike_number_mean: CCTE's Neural Acute Assay for Average Number of Spikes in a Network Burst, Shafer Lab (AID 2284019)
Protocol: CCTE_Shafer_MEA_acute assay is conducted using Axion Biosystems 48 well microelectrode array (MEA) plates and Maestro recording system. Each well of the MEA plate contains a grid of 16 microelectrodes embedded in the culture surface. Electrically active cells, such as neurons, can be cultured over the electrodes, and electrical activity in these cells can be recorded extracellularly. The spontaneous firing of neurons is captured from each electrode on a microsecond timescale providing both temporally and spatially precise data. […] The CCTE_Shafer_MEA_acute assay uses primary cultures of rat cortical neurons. As these cultures mature over time, neural networks develop functional activity and form cohesive networks in which electrical activity can be highly coordinated. Baseline 40-minute recordings are made on days post-plating 13 or 15, followed by a secondary 40-minute recording after chemical exposure.CCTE_Shafer_MEA_acute_per_network_burst_spike_number_mean is a component of the CCTE_Shafer_MEA_acute assay. It measures the average number of spikes (action potential firings) in a network burst (temporally-clustered group of spikes across multiple electrodes) as the total number of spikes in a network burst divided by the number of network bursts during a recording in a microelectrode array (MEA) using Axion Biosystems Maestro 768 channel amplifier with the AxIS adaptive spike detector. The recordings before and after chemical treatment are used to calculate a percent change in the mean number of spikes in a network burst in each well.Data from the assay component CCTE_Shafer_MEA_acute_per_network_burst_spike_number_mean was analyzed into 1 assay endpoint. This assay endpoint, CCTE_Shafer_MEA_acute_per_network_burst_spike_number_mean, was analyzed in the negative analysis fitting direction relative to DMSO as the negative control and baseline of activity. Using a type of functional reporter, gain or loss-of-signal activity can be used to understand electrical activity.
Spontaneous activity in the cortical cultures was recorded using an Axion Biosystems Maestro 768 channel amplifier and Axion Integrated Studios (AxIS) v1.8 (or later) software. The amplifier recorded from all channels simultaneously (gain = 1200 x; sampling rate = 12.5 kHz/channel): raw signals were filtered with a Butterworth band-pass filter (300-5000 Hz), which filters out slower local field potentials leaving only fast potentials, i.e., "spikes", arising from extracellular currents associated with action potentials (Pine 2006; Wheeler and Nam 2011). On-line spike detection of filtered signals was conducted with the AxIS adaptive spike detector, using a threshold of 8x the root mean squared (rms) noise on each channel. Any electrodes with rms noise levels greater than 5 uV were grounded (e.g., no data were recorded). Once grounded, an electrode was grounded for the duration of the experiment. All recordings were conducted at 37 C. Wells were deemed usable if on the day of the exposure >/= 10 electrodes were active (defined as >/= 5 spikes/min). On DIV 13 or 15, a minimum of three wells from one cortical culture preparation were treated with each compound (0.03-40 uM). Prior to recording baseline activity, each mwMEA plate was placed in the Maestro at 37 C and allowed to sit for 20 min while firing rates stabilized. Baseline activity (40 min) was recorded before the addition of each compound. An additional 40 min of spontaneous activity was recorded in the presence of each compound. Changes in network parameters relative to baseline were assessed following compound treatment.

| SMILES | outcome | AC50 |
| --- | --- | --- |
| C[N+](C)(C)CC1CO1 (stereo not given) | inactive | – |
| ClC1=C(Cl)[C@]2(Cl)[C@H]3[C@H]([C@@H]4C=C[C@H]3C4)[C@@]1(Cl)C2(Cl)Cl | inactive | – |
| CCCCCOC(=O)c1ccccc1C(=O)OCCCCC | inactive | – |
| Cc1cc(N=Nc2ccccc2C)ccc1N | inactive | – |
| CCN(CC)CCO | inactive | – |
| Clc1ccc(C(c2ccc(Cl)cc2)C(Cl)(Cl)Cl)cc1 | inactive | – |
| CCN(CC)N=O | inactive | – |
| c1ccc(NNc2ccccc2)cc1 | inactive | – |
| O=Cc1ccco1 | inactive | – |
| [Cl-].[Cl-].[Hg+2] | inactive | – |
| c1ccc(N=Nc2ccccc2)cc1 | inactive | – |
| N#CC(Br)Br | inactive | – |
| Cc1ccc(N)c(N)c1 | inactive | – |
| CC(C)(O)c1cnn2c(-c3ccc(F)c(-c4c(F)cccc4C#N)c3)cnc2n1 | inactive | – |
| CCCCCCCCn1sccc1=O | – | 3.28 µM (active) |
| CCCCOC(=O)c1ccccc1C(=O)OCc1ccccc1 | – | 2.58 µM (active) |
| COC(=O)Nc1nc2ccccc2[nH]1 | inactive | – |
| O=C(N[C@H](c1ccccc1)[C@@H]1CN2CCC1CC2)c1c(Cl)ccc(C(F)(F)F)c1Cl | inactive | – |
| O=[N+]([O-])C(Br)(CO)CO | inactive | – |
| O=P(OCCCl)(OCCCl)OCCCl | inactive | – |
| CC(C)COC(=O)c1ccccc1C(=O)OCC(C)C | – | 6.67 µM (active) |
| ClCCOCCCl | inactive | – |
| CC(C)(C)C(O)(CCc1ccc(Cl)cc1)Cn1cncn1 (stereo not given) | – | 1.22 µM (active) |
| O=[N+]([O-])c1ccc(Oc2ccc(Cl)cc2Cl)cc1 | inactive | – |
| ClC1=C(Cl)C2(Cl)C3C(Cl)C=CC3C1(Cl)C2(Cl)Cl (stereo not given) | – | 4.22 µM (active) |
| Clc1ccc(C(c2ccc(Cl)cc2)C(Cl)Cl)cc1 | – | 2.37 µM (active) |
| CCC[CH2][Sn]([Cl])([CH2]CCC)[CH2]CCC | inactive | – |
| O=C(Oc1ccc(Br)cc1)N1CCN2CCC1CC2 | – | 20 µM (active) |
| CCC(C)c1ccc(O)cc1 (stereo not given) | inactive | – |
| CC(C)(OOC(C)(C)c1ccccc1)c1ccccc1 | inactive | – |
